Screening data (PubChem)
Calb FLC – C. albicans growth inhibition with fluconazole, primary screen, CaCi-2 strain, Alamar Blue fluorescence; C. albicans CaCi-2 (fluconazole-resistant clinical isolate) + fluconazole, 48 h; growth inhibition, % (no concentration beside the values); 300,000 compounds, 0.57% hits;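 active = growth inhibition above about 58% in most replicates, limit read from the data, passing the limit was not always enough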;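 note: all wells also contain fluconazole at 8 µg/ml as a sub-toxic cotreatment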
PP1 inh – PP1-alpha phosphatase inhibitors, primary screen, counter-screen for PP5 inhibitor project, biochemical, fluorescence, OMFP substrate, single point; inhibition, % at 6.7 µM; 320,000 compounds, 0.9% hits; Serine/threonine-protein phosphatase PP1-alpha catalytic subunit (Homo sapiens), P62136; purified PP1alpha;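 active = inhibition above the mean inhibition of all tested compounds plus 3 SD, computed separately for each screening campaign, cut at about 15% in these data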
Mdm2 MdmX PPI – inhibitors of human Mdm2-MdmX association, primary screen, cell-based, luminescence, split luciferase, SaOS-2, uHTS; SaOS-2 split-luciferase Mdm2/MdmX complementation; inhibition, % at 8 µM; 330,000 compounds, 3% hits; AID 485346, 2010;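 active = inhibition of at least 50% at 8 µM in the primary screen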
PP5 primary – PP5 phosphatase inhibitors, primary screen, biochemical, fluorescence. 320,000 compounds, 0.18% hits. purified PP5c, OMFP substrate fluorescence. Serine/threonine-protein phosphatase 5 (Homo sapiens), P53041. inhibition, % at 6.7 µM;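 active = inhibition above the campaign's mean inhibition across all tested compounds plus 3 SD, cut at about 9.5% in these data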
Target sequence (P53041 whole entry, looked up): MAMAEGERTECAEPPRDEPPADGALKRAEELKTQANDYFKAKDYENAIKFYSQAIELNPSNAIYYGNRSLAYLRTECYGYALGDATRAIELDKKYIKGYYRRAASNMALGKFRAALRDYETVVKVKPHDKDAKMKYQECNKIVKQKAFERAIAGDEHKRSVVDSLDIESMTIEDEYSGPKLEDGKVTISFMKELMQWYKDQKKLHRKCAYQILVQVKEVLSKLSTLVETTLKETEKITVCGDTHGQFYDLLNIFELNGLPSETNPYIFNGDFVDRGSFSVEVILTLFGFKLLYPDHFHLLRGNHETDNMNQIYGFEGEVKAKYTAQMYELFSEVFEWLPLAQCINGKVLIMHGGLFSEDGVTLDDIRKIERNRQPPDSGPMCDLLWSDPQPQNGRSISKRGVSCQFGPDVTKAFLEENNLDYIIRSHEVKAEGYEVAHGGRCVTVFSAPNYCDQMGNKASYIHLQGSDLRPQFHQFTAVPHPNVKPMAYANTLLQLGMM
CSC inhib – cancer stem cell viability inhibitors, primary screen, luminescence; cancer stem cell-like cells viability; inhibition, % at 7.5 µM; 300,000 compounds, 1.1% hits; AID 2717, 2010; in the data active = inhibition above about 75%; tested in HMLE shEcad cells
Beta apoptosis – inhibitors of cytokine-induced beta cell apoptosis, primary screen, luminescence; INS-1E cytokine-induced death, ATP luminescence, 48 h; percent of positive-control rescue, neutral wells zero; protection from apoptosis, % (no concentration beside the values); 300,000 compounds, 0.8% hits; AID 435005, 2010;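 active = Every replicate reaches about 75%, or at least half do and their mean reaches it too, limit read from the data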;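 note: higher means more ATP so stronger rescue from cytokine killing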
Mdm2-MdmX conf – Mdm2-MdmX complex disruptors, retested hits, confirmation, luminescence, single concentration. shares compounds with Mdm2 MdmX PPI. Mdm2-MdmX binding, luminescent assay. inhibition, % at 8 µM. 10,000 compounds, 55% hits. AID 489028, 2010; in the data active = inhibition above about 40%
FLuc counter – full-length luciferase signal inhibition, confirmation, counter-screen for Mdm2/MdmX interaction inhibitor project, cell-based, single concentration, SaOS-2; AID 504607, 2011; shares compounds with Mdm2 MdmX PPI; 6,200 compounds, 77% hits; inhibition, % at 8 µM; SaOS-2 full-length luciferase counterscreen, luminescence;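 active = mean inhibition at 8 µM reaching about 37%, which flags the compound as non-specific, limit read from the data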;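 note: p53-null SaOS-2 cells with luciferase driven by a doxycycline-inducible promoter; compound on cells about two nights before reading with doxycycline added after day one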
Of the large screens only hits and unclear results are named; the others gave an inactive call (follow-up assays come after a bar, where shown). Hits are enriched below; roughly 4.9% of the tested compounds scored in any of these assays.

CC(=O)N1CCc2c(sc(NC(=O)CCS(=O)(=O)c3ccc(C)cc3)c2C#N)C1	Mdm2 MdmX PPI 52.4 | Mdm2-MdmX conf 40.9 | FLuc counter 77.8
COC(=O)c1ccc2c(=O)n(CCCCCC(=O)N3CCN(c4ccc(F)cc4)CC3)c(=O)[nH]c2c1	Mdm2 MdmX PPI 67 | Mdm2-MdmX conf inactive
COc1ccc(Nc2ncnc3sccc23)cc1OC	none (no result: Calb FLC)
Cc1ccc(C(=O)N/C(=C\c2ccco2)C(=O)NCCN2CCOCC2)cc1	none
Cc1ccc(C(C(=O)NCc2ccco2)N(C(=O)CNC(=O)c2cccs2)c2ccc(C)cc2)cc1 (stereo not drawn)	none
O=C(Nc1ccc2c(c1)CCC2)Nc1ccccc1F	none
COc1cc(NC(=O)c2ccccc2Cl)c2ncccc2c1	Mdm2 MdmX PPI 56.8 | Mdm2-MdmX conf 50.5 | FLuc counter 51.5
Brc1ccccc1-c1csnn1	none
NC1=NC[C@H](Cc2ccccc2)N1CCc1cc(C(F)(F)F)cc(C(F)(F)F)c1	Mdm2 MdmX PPI 63.2 | Mdm2-MdmX conf inactive
COc1ccc(/C=C2\CCc3ccccc3C2=O)cc1O	none
COc1ccc2c(c1)O[C@@H](c1cccc(C(F)(F)F)c1)[C@H](OC(=O)Nc1ccc(OC(F)F)cc1)C2=O	none (no result: Calb FLC)
CCOC(=O)c1ccc(N2CCCCC2)c(NS(=O)(=O)c2ccc(C)cc2)c1	Mdm2 MdmX PPI 59 | Mdm2-MdmX conf 46 | FLuc counter 67
COc1ccc(/C=C(\NC(=O)c2ccccc2)C(=O)N2CCCCC2)cc1OC	none
O=C1c2ccccc2-c2n[nH]c(=O)c3ccc(N4CCCCC4)c1c23	Mdm2 MdmX PPI 52 | Mdm2-MdmX conf inactive
COc1ccc(Nc2nc(OC)nc(OC)n2)cc1	none (no result: Beta apoptosis)
Cc1ccc(Cl)c2sc(NC(=O)C3=COCCO3)nc12	none (no result: Beta apoptosis)
CN(C)S(=O)(=O)c1ccc2c(c1)nc(CCC(=O)NCCc1ccc(Cl)cc1)n2C	none
Cc1cc(C(=O)COC(=O)C2=COCCO2)c(C)n1-c1ccccc1	Mdm2 MdmX PPI 83.1 (no result: Calb FLC, PP1 inh, PP5 primary) | Mdm2-MdmX conf 84.0 | FLuc counter inactive
COc1ccc(S(=O)(=O)Nc2c(C(=O)O)[nH]c3ccc(OC)cc23)cc1	none (no result: Calb FLC)
OCCCn1c(C2CCCN2c2nc(-c3ccc(Cl)cc3)cs2)nc2cc(Cl)c(N3CCCCC3)cc21 (stereo not drawn)	Mdm2 MdmX PPI 73 | Mdm2-MdmX conf inactive
COc1cc(/C=C/C(=O)Nc2ccc(C)cc2)cc(OC)c1OC	none
COc1ccc(NC(=O)C2(S(=O)(=O)c3ccc(C)cc3)CC2)cc1OC	none (no result: CSC inhib)
C=CCN=C1NN=C(c2cc(C)n(CC=C)c2C)CS1	Mdm2 MdmX PPI 86.8 | Mdm2-MdmX conf 89.0 | FLuc counter 50.1
Cc1ccccc1-c1noc(-c2ccc(Cl)cc2)n1	none
O=c1[nH]nc(Sc2ncnc3sccc23)n1CCc1ccccc1	Mdm2 MdmX PPI 85 | Mdm2-MdmX conf 43 | FLuc counter inactive
O=C(C1=C[C@@H](C2CCCCC2)C[C@@H](OCc2ccc(CO)cc2)O1)N1CCN(Cc2ccc3c(c2)OCO3)CC1	none
Oc1ccc(/C=N/Nc2nc(-c3cccnc3)nc3ccccc23)c(O)c1	Calb FLC inconclusive
COc1ccccc1CNC(=O)c1nn(-c2ccc(C)cc2)c(=O)c2c1c1ccccc1n2C	Mdm2 MdmX PPI 79.1 | Mdm2-MdmX conf inactive
O=C(CSc1nnnn1-c1ccccc1)Nc1nsc(-c2ccc(Cl)cc2)n1	none
COc1ccc(CN2C(=O)c3ccccc3C(/C=N/OCc3ccc(Cl)cc3)C2=O)cc1 (stereo not drawn)	Mdm2 MdmX PPI 67 (no result: CSC inhib) | Mdm2-MdmX conf inactive
CCOc1ccc(Nc2ncnc3ccc([N+](=O)[O-])cc23)cc1	Mdm2 MdmX PPI 68.7 | Mdm2-MdmX conf 71.0 | FLuc counter 53.0
COc1ccc(NC(=O)CSc2nc(C3CC3)nc3ccccc23)c(OC)c1	none
Cc1cccc(N2CCN(C(=O)c3ccc(S(=O)(=O)N(C)c4ccccc4)cc3)CC2)c1C	Mdm2 MdmX PPI 67 (no result: Calb FLC, PP1 inh, PP5 primary) | Mdm2-MdmX conf 59 | FLuc counter 61
COc1cc(NC(=O)c2ccccc2Cl)ccc1NC(=O)c1cccs1	none
O=C(c1ccc(Cl)c(Cl)c1)N1CCC(=O)N(C(COCc2ccccc2)Cc2ccccc2)CC1 (stereo not drawn)	Mdm2 MdmX PPI 61 | Mdm2-MdmX conf 48 | FLuc counter 90
COCc1cc(=O)n2[nH]cc(-c3ccccc3)c2n1	none
COc1ccc(C2CC(=O)Oc3cc(O)cc(O)c32)cc1 (stereo not drawn)	none (no result: Beta apoptosis)
CN(Cc1ccc(C(F)(F)F)cc1)C(=O)C1CC(=O)N(Cc2ccco2)C1 (stereo not drawn)	none (no result: Calb FLC, PP1 inh, PP5 primary)
Cc1c(CC(=O)O)c(=O)oc2cc3occ(-c4ccccc4)c3cc12	none
CC(=O)Nc1ccc(SCC(=O)c2cc(C)n(Cc3cccs3)c2C)cc1	Mdm2 MdmX PPI 74, CSC inhib 106 | Mdm2-MdmX conf inactive
CCSc1ccc2c(c1)N(CCCN1CCN(C)CC1)c1ccccc1S2	Mdm2 MdmX PPI 60, CSC inhib 78 (no result: Calb FLC) | Mdm2-MdmX conf inactive
Cc1cc(C)c2c(n1)nn1c(N3CCN(c4ccccc4C)CC3)cc(C)nc21	Mdm2 MdmX PPI 64 (no result: Calb FLC) | Mdm2-MdmX conf inactive
Cc1ccc2c(c1)C(=O)C(=O)N2CCCOc1ccccc1	none
CC(C)CC(=O)Nc1nc(-c2ccc(S(=O)(=O)N3CCOCC3)cc2)cs1	none (no result: PP1 inh, PP5 primary, CSC inhib, Beta apoptosis)
COc1ccc(CCn2c(NN)nc3c2c(=O)[nH]c(=O)n3C)cc1	Mdm2 MdmX PPI 57 | Mdm2-MdmX conf 50 | FLuc counter 67
Cc1cccc(OCCCN2C(=O)C(=O)c3cc(C)ccc32)c1	PP1 inh 15.9, Mdm2 MdmX PPI 58.8 | Mdm2-MdmX conf 69.2 | FLuc counter 65.5
CCSc1ncc(Cl)c(C(=O)Nc2sc3c(c2C(=O)NCc2cccnc2)CCCC3)n1	Mdm2 MdmX PPI 60 (no result: CSC inhib, Beta apoptosis) | Mdm2-MdmX conf inactive
Cc1ccc(N=Nc2c(C)[nH]n(C(N)=S)c2=O)cc1C	none
CC(C)[C@@]1(c2ccccc2)ON(c2ccccc2C(F)(F)F)C1=O	none (no result: Calb FLC)
O=C(NCCc1ccccc1)c1cc(=O)c2ccccc2o1	none
